Assay results as given in the supplement of paper PMC13380429.

Experiments:
[1] = tested on: Vero E6 infected with SARS-CoV-2; assay: morphology score (similarity to uninfected cells); higher = more like uninfected cells; settings: 24 h
[2] = tested on: Vero E6 infected with SARS-CoV-2; assay: SARS-CoV-2 infection rate relative to infected DMSO; higher = more infection, active = 60 or less; settings: 24 h

Structure (SMILES) | morphology score [1] | SARS-CoV-2 infection rate [2]
COC(=O)C1=C(C)NC(C)=C(C(=O)OCCN2CCN(C(c3ccccc3)c3ccccc3)CC2)C1c1cccc([N+](=O)[O-])c1 (stereo unspecified) [manidipine] (10 µM) | 0.247 | 91% (inactive)
CNCCC=C1c2ccccc2CCc2ccccc21 [nortriptyline] (0.833333 µM) | -0.1 | 110% (inactive)
CCOC(=O)c1c(O)nc2cccc3c2c1-c1ccccc1C3=O (10 µM) | -0.157 | 117% (inactive)
CC(C)c1c(NC(=O)Nc2ccc(Cl)cc2)c(=O)n(-c2ccccc2)n1C (10 µM) | 0.0113 | 112% (inactive)
COc1ccc2cc(-c3nc(-c4ccc([S+](C)[O-])cc4)[nH]c3-c3ccncc3)ccc2c1 (stereo unspecified) [tie2-kinase-inhibitor] (10 µM) | 0.619 | 72.5% (inactive)
CNCc1cc(-c2ccccc2F)n(S(=O)(=O)c2cccnc2)c1 [vonoprazan] (10 µM) | 0.00653 | 114% (inactive)
C[C@H](NCc1ccc(OCc2cccc(F)c2)cc1)C(N)=O [safinamide] (10 µM) | -0.052 | 115% (inactive)
c1ccc(OCc2ccc(CCCN3CCOCC3)cc2)cc1 [fomocaine] (10 µM) | -0.0235 | 106% (inactive)
O=S(=O)(O)c1ccc(O)cc1 [4-phenolsulfonic-acid] (10 µM) | -0.0939 | 114% (inactive)
CC(=O)c1ccc2c(c1)N(CCCN1CCC(CCO)CC1)c1ccccc1S2 [piperacetazine] (10 µM) | 0.384 | 75% (inactive)
Cc1c(C)c2c(c(C)c1OC(=O)CCC(=O)O)CC[C@@](C)(CCC[C@H](C)CCC[C@H](C)CCCC(C)C)O2 [D-alpha-tocopheryl-succinate] (10 µM) | 0.0385 | 101% (inactive)
C=CCN1C[C@H](C)N([C@H](c2ccc(C(=O)N(CC)CC)cc2)c2cccc(O)c2)C[C@H]1C (10 µM) | 0.1 | 105% (inactive)
NC(=O)c1nc(Nc2ccccc2)sc1NC(=O)C1CCCCC1 (0.833333 µM) | 0.0658 | 100% (inactive)
Cc1cccc(-c2n[nH]cc2-c2ccc(F)c(-c3cnn(CCO)c3)c2)n1 (10 µM) | 0.148 | 104% (inactive)
CCOC(=O)c1cnc2c(cnn2CC)c1NN=C(C)C [etazolate] (10 µM) | 0.254 | 100% (inactive)
COC(c1ccccc1)(c1ccccc1)[C@H](Oc1nc(C)cc(C)n1)C(=O)O [ambrisentan] (10 µM) | -0.0233 | 104% (inactive)
CC(C)(CC(=O)N1CCCC1)NCC(=O)N1C[C@@H](F)C[C@H]1C#N (10 µM) | 0.0148 | 102% (inactive)
CN1CCN(CCCN2c3ccccc3Sc3ccc(C(F)(F)F)cc32)CC1 [trifluoperazine] (0.833333 µM) | 0.156 | 96.5% (inactive)
CCNC(=O)Nc1ccc(-c2nc3c(c(N4CCOC[C@@H]4C)n2)CCN(C2COC2)C3)cc1 (0.833333 µM) | 0.13 | 103% (inactive)
C=C1C(=O)O[C@@H]2[C@H]3O[C@]3(C)CC/C=C(\C)CC[C@@H]12 [parthenolide-(alternate-stereo)] (0.833333 µM) | 0.111 | 106% (inactive)

Structure (SMILES) | morphology score [1] | SARS-CoV-2 infection rate [2]
O=C(N[C@@H]1Cc2ccccc2N(C[C@@H](O)CO)C1=O)c1cc2cc(Cl)sc2[nH]1 (10 µM) | -0.155 | 105% (inactive)
c1cnc(SCc2cccnc2)nc1 [tasuldine] (10 µM) | 0.175 | 99.5% (inactive)
CCOc1ccccc1OCC1CNCCO1 (stereo unspecified) [viloxazine] (10 µM) | 0.0033 | 112% (inactive)
Cc1ccc(-c2ccc(F)cc2COc2ccc(CCC(=O)O)cc2)cc1 (10 µM) | -0.174 | 100% (inactive)
CCOC(=O)C1=C(COCCN)NC(C)=C(C(=O)OC)C1c1ccccc1Cl (stereo unspecified) [amlodipine] (10 µM) | 0.697 | 47% (active)
N=C(N)c1ccc(-c2ccc(-c3ccc(C(=N)N)cc3)o2)cc1 [furamidine] (10 µM) | -0.436 | 98% (inactive)
O=C(c1ccc(F)cc1)C1CCN(CCn2c(=O)[nH]c3ccccc3c2=O)CC1 [ketanserin] (10 µM) | 0.144 | 106% (inactive)
CCNC(C)CN1CCc2c(c(=O)oc3ccccc23)C1 (stereo unspecified) (10 µM) | 0.209 | 98% (inactive)
COCC(=O)O[C@]1(CCN(C)CCCc2nc3ccccc3[nH]2)CCc2cc(F)ccc2[C@@H]1C(C)C [mibefradil] (10 µM) | 0.79 | 17.5% (active)
CN1[C@H]2C[C@H](OC(=O)[C@H](CO)c3ccccc3)C[C@@H]1[C@@H](O)C2 [anisodamine] (10 µM) | -0.00951 | 116% (inactive)
CCCCCOc1ccc(-c2ccc(-c3ccc(C(=O)N[C@H]4C[C@@H](O)[C@@H](O)NC(=O)[C@@H]5[C@@H](O)[C@@H](C)CN5C(=O)[C@H]([C@@H](C)O)NC(=O)[C@H]([C@H](O)[C@@H](O)c5ccc(O)cc5)NC(=O)[C@@H]5C[C@@H](O)CN5C(=O)[C@H]([C@@H](C)O)NC4=O)cc3)cc2)cc1 [anidulafungin] (10 µM) | -0.164 | 110% (inactive)
O=c1[nH]c2cc(C(F)(F)F)c(N3CCOCC3)cc2n(CP(=O)(O)O)c1=O (10 µM) | 0.119 | 99% (inactive)
Cc1cccc(NC(=O)c2ccc(C(F)(F)F)cc2C(=O)O)n1 (10 µM) | -0.208 | 109% (inactive)
O=C(O)C(=O)c1cn(Cc2ccccc2)c2ccc(-c3ccc(OC(F)(F)F)cc3)cc12 [tiplaxtinin] (10 µM) | 0.0476 | 106% (inactive)
Cc1cc(C)c(S(=O)(=O)Nc2ccccc2C(F)(F)F)c(C)c1 (10 µM) | -0.0872 | 113% (inactive)
Cc1cccc(Oc2nc3c(C)cccn3c(=O)c2/C=C(\C#N)c2nc3ccccc3s2)c1 (10 µM) | 0.0471 | 106% (inactive)
Cc1ccc2c(=O)c3cccc(CC(=O)O)c3oc2c1C (10 µM) | -0.0879 | 114% (inactive)
N#Cc1cc(F)cc(-c2nc(-c3ccc(F)cn3)no2)c1 (10 µM) | 0.136 | 89% (inactive)
CCN(CC)CCOc1ccc(Cc2ccccc2)cc1 (10 µM) | 0.39 | 71% (inactive)
CC(C)(C)C(=O)OCOC(=O)[C@@H]1N2C(=O)[C@@H](/N=C/N3CCCCCC3)[C@H]2SC1(C)C [pivmecillinam] (10 µM) | -0.0287 | 99% (inactive)

Structure (SMILES) | morphology score [1] | SARS-CoV-2 infection rate [2]
O=c1c(-c2ccc(O)cc2)coc2cc(O)ccc12 [daidzein] (10 µM) | 0.126 | 95% (inactive)
CCOC(=O)CCC(=O)O[C@H]1[C@H](O[C@@H]2[C@@H](C)[C@H](O[C@H]3C[C@@](C)(OC)[C@@H](O)[C@H](C)O3)[C@@H](C)C(=O)O[C@H](CC)[C@@](C)(O)[C@H](O)[C@@H](C)C(=O)[C@H](C)C[C@@]2(C)O)O[C@H](C)C[C@@H]1N(C)C [erythromycin-ethylsuccinate] (10 µM) | -0.215 | 118% (inactive)
Cc1ccc(=O)n(-c2ccc(O)cc2)c1 (10 µM) | -0.0543 | 94.5% (inactive)
CCc1cc2c(cc1N1CCC(N3CCOCC3)CC1)C(C)(C)c1[nH]c3cc(C#N)ccc3c1C2=O [alectinib] (10 µM) | 0.135 | 106% (inactive)
CNC[C@H](O)c1cccc(O)c1 [phenylephrine] (10 µM) | -0.0115 | 110% (inactive)
CCCCCCCCCCCCCCCCOc1nc2ccc(C)cc2c(=O)o1 [cetilistat] (10 µM) | -0.00505 | 104% (inactive)
COc1cc(/C=C/C(=O)N2CCN(CC(=O)N3CCCC3)CC2)cc(OC)c1OC [cinepazide] (10 µM) | -0.015 | 108% (inactive)
O[C@@H](CN1CCC(Cc2ccc(F)cc2)CC1)c1ccc(Cl)cc1 (racemic) [eliprodil] (10 µM) | 0.218 | 87% (inactive)
CCOC(=O)Nc1ccc(NCc2c(C)cc(C)cc2C)cc1N (10 µM) | -0.0161 | 108% (inactive)
NCCc1ccc(O)c(O)c1 [dopamine] (10 µM) | -0.112 | 100% (inactive)
CC(N)C12CC3CC(CC(C3)C1)C2 (stereo unspecified) [rimantadine] (10 µM) | 0.136 | 102% (inactive)
COc1cc(OC2CCN(C)CC2)ccc1Nc1ncc2c(n1)n(C1CCCC1)c(=O)n2C (0.833333 µM) | 0.126 | 98% (inactive)
C[C@H](CCC(=O)O)[C@H]1CC[C@H]2[C@@H]3[C@H](O)C[C@@H]4C[C@H](O)CC[C@]4(C)[C@H]3C[C@H](O)[C@]12C [cholic-acid] (10 µM) | 0.0109 | 110% (inactive)
CCCN(CCC)C(=O)C(CCC(=O)OCCCN1CCN(CCOC(=O)Cc2c(C)n(C(=O)c3ccc(Cl)cc3)c3ccc(OC)cc23)CC1)NC(=O)c1ccccc1 (stereo unspecified) [proglumetacin] (10 µM) | 0.0923 | 99.5% (inactive)
Nc1nc2c(ncn2COC(CO)CO)c(=O)[nH]1 [ganciclovir] (10 µM) | 0.108 | 97% (inactive)
Clc1cccc(-n2nnnc2NCc2ccccc2Oc2ccccn2)c1Cl (10 µM) | -0.0586 | 110% (inactive)
Cc1csc(S(=O)(=O)N(CC(C)C)c2cc3c(cc2OCc2ccc(C(=O)O)cc2)CCC3)n1 (10 µM) | -0.0439 | 107% (inactive)
CC[C@]1(O)C[C@H]2CN(CCc3c([nH]c4ccccc34)[C@@](C(=O)OC)(c3cc4c(cc3OC)N(C=O)[C@H]3[C@@](O)(C(=O)OC)[C@H](OC(C)=O)[C@]5(CC)C=CCN6CC[C@]43[C@@H]65)C2)C1 [Vincristine (sulfate)] (10 µM) | -0.036 | 101% (inactive)
